The values below come from the supplement of paper PMC9694430.

What all share (assay): thermal shift delta Tm vs DMSO control; higher = stronger stabilization (binding)
Common to all, as to conditions: 12.5 µM; protein concentration 2 µM

In one test the test system is LOC_OS02G45750-cb003. An outline of the steps: (§1)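 Rice kinase domain constructs were expressed in E. coli, purified, and tested by differential scanning fluorimetry with compound added in DMSO. Each well of a 96-well plate held 19.5 μl of 2 μM kinase in 100 mM potassium phosphate pH 7.5, 150 mM NaCl, 10% glycerol and 5 × SYPRO Orange, and fluorescence was read from 25°C to 95°C at 0.05°C/s. The melting temperature shift is the mean of triplicates, taken against protein with DMSO alone after Boltzmann fitting.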

Another test has as its system LOC_OS02G54510-cb004. The essentials:
as §1

For another test, the system named is LOC_OS03G04050-cb001. The essentials:
as §1

For a further test, the system named is LOC_OS03G12390-cb001. An outline of the steps: as §1
A further test concerns LOC_OS03G27990-cb004. An outline of the steps: as §1
The next test deals with LOC_OS03G50450-cb001. An outline of the steps:
as §1

The subject of a further test is LOC_OS03G50810-cb003. The essentials: as §1
Another test concerns LOC_OS04G35114-cb001. The essentials:
as §1

In the next test the test system is T1, LOC_OS04G38480-cb003.
T1 sequence (whole entry): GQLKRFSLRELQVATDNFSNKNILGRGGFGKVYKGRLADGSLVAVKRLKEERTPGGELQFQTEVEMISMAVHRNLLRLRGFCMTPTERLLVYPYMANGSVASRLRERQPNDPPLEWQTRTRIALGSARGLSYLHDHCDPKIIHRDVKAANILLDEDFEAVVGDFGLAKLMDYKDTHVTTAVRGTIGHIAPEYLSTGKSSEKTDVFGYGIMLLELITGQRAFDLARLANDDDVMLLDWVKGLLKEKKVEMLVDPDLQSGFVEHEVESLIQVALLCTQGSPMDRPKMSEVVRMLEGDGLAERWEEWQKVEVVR
An outline of the steps: as §1

A further test has as its system T2, LOC_OS04G41100-cb001.
T2 sequence (whole entry): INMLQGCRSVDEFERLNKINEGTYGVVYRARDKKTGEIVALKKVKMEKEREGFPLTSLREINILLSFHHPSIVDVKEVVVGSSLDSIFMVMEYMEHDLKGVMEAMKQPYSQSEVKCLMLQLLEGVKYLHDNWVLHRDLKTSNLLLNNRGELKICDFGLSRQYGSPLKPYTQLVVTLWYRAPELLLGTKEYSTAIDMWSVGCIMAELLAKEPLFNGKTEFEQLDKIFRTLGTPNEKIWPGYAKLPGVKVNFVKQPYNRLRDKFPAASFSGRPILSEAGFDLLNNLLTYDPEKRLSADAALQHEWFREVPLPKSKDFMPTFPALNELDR
An outline of the steps: as §1

The subject of the next test is LOC_OS04G57630-cb004. An outline of the steps: as §1
Another test concerns LOC_OS05G07850-cb002. An outline of the steps: as §1
The next test deals with LOC_OS05G16824-cb004. The essentials: as §1
A further test relates to LOC_OS05G28520-cb001. The essentials:
as §1

Another test concerns LOC_OS05G30820-cb001. The essentials: as §1
The test system of a further test is LOC_OS05G43570-cb004. The essentials: as §1
A further test relates to LOC_OS06G16330-cb003. An outline of the steps: as §1
Chain of LOC_OS06G16330-cb003 (as listed by the source): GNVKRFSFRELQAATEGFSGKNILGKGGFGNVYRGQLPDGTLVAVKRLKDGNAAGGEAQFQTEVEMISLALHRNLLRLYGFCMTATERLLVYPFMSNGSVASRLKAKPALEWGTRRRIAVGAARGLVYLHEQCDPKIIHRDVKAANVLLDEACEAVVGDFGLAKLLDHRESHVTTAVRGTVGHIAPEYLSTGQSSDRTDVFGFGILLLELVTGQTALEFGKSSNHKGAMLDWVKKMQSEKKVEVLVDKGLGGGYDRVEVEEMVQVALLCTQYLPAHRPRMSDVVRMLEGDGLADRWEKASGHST
Another test deals with T3, LOC_OS06G22820-cb001.
T3 sequence (whole entry): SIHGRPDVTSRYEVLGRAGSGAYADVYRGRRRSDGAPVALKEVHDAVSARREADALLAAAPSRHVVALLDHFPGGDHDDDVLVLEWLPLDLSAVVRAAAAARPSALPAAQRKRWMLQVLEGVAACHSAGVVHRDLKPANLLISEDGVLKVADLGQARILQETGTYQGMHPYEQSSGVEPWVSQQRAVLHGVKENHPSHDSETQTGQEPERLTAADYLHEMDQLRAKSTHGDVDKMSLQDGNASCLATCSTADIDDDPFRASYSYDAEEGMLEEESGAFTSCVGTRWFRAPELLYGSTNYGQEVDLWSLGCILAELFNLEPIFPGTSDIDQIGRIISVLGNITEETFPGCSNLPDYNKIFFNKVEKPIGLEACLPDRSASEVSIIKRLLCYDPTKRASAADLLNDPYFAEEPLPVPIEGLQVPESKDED
An outline of the steps:
as §1

For another test, the system named is LOC_OS07G06570-cb004. The essentials:
as §1

The subject of the next test is LOC_OS07G07230-cb001. An outline of the steps: as §1

Consider `Cn1cc(-c2ccc3c(c2)CCN3C(=O)Cc2cccc(C(F)(F)F)c2)c2c(N)ncnc21`, for which the “thermal shift delta Tm” value in the test on LOC_OS02G45750-cb003 stood at 4.4 °C; with LOC_OS02G54510-cb004 it was 2.71 °C; with LOC_OS03G04050-cb001, 0.45 °C; in the test with LOC_OS03G12390-cb001, 0.39 °C; in the test on LOC_OS03G27990-cb004, 0.12 °C; with LOC_OS03G50450-cb001 it was 0 °C. Further, the “thermal shift delta Tm” value with LOC_OS03G50810-cb003 turned out to be 0.95 °C; in the test on LOC_OS04G35114-cb001 it was 2.08 °C; with LOC_OS04G38480-cb003, 1.08 °C; in the test with LOC_OS04G41100-cb001, 1.28 °C; in the test with LOC_OS04G57630-cb004, 1.69 °C; with LOC_OS05G07850-cb002 it was 6.67 °C. Besides, the “thermal shift delta Tm” value came to 1.91 °C in the test on LOC_OS05G16824-cb004; 0.55 °C with LOC_OS05G28520-cb001; 0.78 °C in the test with LOC_OS05G30820-cb001; 0.46 °C in the test on LOC_OS05G43570-cb004; 2.76 °C in the test on LOC_OS06G16330-cb003; 0.97 °C with LOC_OS06G22820-cb001. In addition, the “thermal shift delta Tm” value was 0.97 °C in the test with LOC_OS07G06570-cb004 and 4.19 °C in the test on LOC_OS07G07230-cb001.
On to `Cc1nc(Nc2ncc(C(=O)Nc3c(C)cccc3Cl)s2)cc(N2CCN(CCO)CC2)n1` [Dasatinib], for which the “thermal shift delta Tm” value is 10.7 °C in the test with LOC_OS02G45750-cb003; 14 °C with LOC_OS02G54510-cb004; 0.29 °C in the test with LOC_OS03G04050-cb001; 0.81 °C in the test on LOC_OS03G12390-cb001; 1.34 °C in the test with LOC_OS03G27990-cb004; 0.06 °C in the test with LOC_OS03G50450-cb001. In addition, the “thermal shift delta Tm” value with LOC_OS03G50810-cb003 came to 3.61 °C; in the test with LOC_OS04G35114-cb001, 5.79 °C; with LOC_OS04G38480-cb003, 1.57 °C; with LOC_OS04G41100-cb001 it was 0.77 °C; in the test with LOC_OS04G57630-cb004, 2.57 °C; with LOC_OS05G07850-cb002 it was 4.35 °C. Further, the “thermal shift delta Tm” value in the test with LOC_OS05G16824-cb004 worked out at 5.06 °C; with LOC_OS05G28520-cb001, 1.02 °C; in the test with LOC_OS05G30820-cb001 it was 0.42 °C; with LOC_OS05G43570-cb004, 0.75 °C; in the test with LOC_OS06G16330-cb003, 1.61 °C; in the test on LOC_OS06G22820-cb001 it was 0.79 °C. Moreover, the “thermal shift delta Tm” value in the test with LOC_OS07G06570-cb004 was 1.03 °C; in the test on LOC_OS07G07230-cb001, 1.1 °C.
For `COc1cc2ncnc(Nc3ccc(F)c(Cl)c3)c2cc1OCCCN1CCOCC1` [Gefitinib (ZD1839)], the “thermal shift delta Tm” value in the test with LOC_OS02G45750-cb003 worked out at 1.36 °C; in the test with LOC_OS02G54510-cb004 it was 0.04 °C; in the test with LOC_OS03G04050-cb001, 0.31 °C; with LOC_OS03G12390-cb001, 1.33 °C; with LOC_OS03G27990-cb004, 0.64 °C; in the test with LOC_OS03G50450-cb001 it was 0.05 °C. Moreover, the “thermal shift delta Tm” value with LOC_OS03G50810-cb003 was 1.04 °C; in the test with LOC_OS04G35114-cb001 it was 4.83 °C; in the test on LOC_OS04G38480-cb003 it was 1.76 °C; in the test with LOC_OS04G41100-cb001, 0.77 °C; with LOC_OS04G57630-cb004, -0.05 °C; in the test with LOC_OS05G07850-cb002, 9.4 °C. Also, the “thermal shift delta Tm” value in the test on LOC_OS05G16824-cb004 is -0.18 °C; with LOC_OS05G28520-cb001, 0.21 °C; in the test on LOC_OS05G30820-cb001 it was 0.41 °C; with LOC_OS05G43570-cb004 it was 0.31 °C; with LOC_OS06G16330-cb003, 2.35 °C; in the test on LOC_OS06G22820-cb001, 0.63 °C. Moreover, the “thermal shift delta Tm” value was 0.99 °C with LOC_OS07G06570-cb004 and 0.24 °C with LOC_OS07G07230-cb001.
With `CNc1nc(Nc2cn(C(C)(C)C#N)nc2C)ncc1C(F)(F)F`, the “thermal shift delta Tm” value in the test on LOC_OS02G45750-cb003 was found to be 0.99 °C; with LOC_OS02G54510-cb004, 0.1 °C; in the test with LOC_OS03G04050-cb001, 0.32 °C; in the test with LOC_OS03G12390-cb001, 0.28 °C; with LOC_OS03G27990-cb004, 0.39 °C; in the test with LOC_OS03G50450-cb001 it was 0.78 °C. The “thermal shift delta Tm” value in the test with LOC_OS03G50810-cb003 stood at 0.62 °C; in the test with LOC_OS04G35114-cb001, 1.36 °C; with LOC_OS04G38480-cb003, 1.34 °C; in the test on LOC_OS04G41100-cb001, 0.22 °C; with LOC_OS04G57630-cb004 it was 0.21 °C; with LOC_OS05G07850-cb002 it was 3.12 °C. In addition, the “thermal shift delta Tm” value was found to be 1.76 °C with LOC_OS05G16824-cb004; 0.47 °C with LOC_OS05G28520-cb001; 0.36 °C in the test on LOC_OS05G30820-cb001; 0.56 °C in the test on LOC_OS05G43570-cb004; 0.81 °C in the test on LOC_OS06G16330-cb003; 0.4 °C in the test with LOC_OS06G22820-cb001. The “thermal shift delta Tm” value is 0.68 °C in the test on LOC_OS07G06570-cb004 and -0.13 °C in the test on LOC_OS07G07230-cb001.
As for `C[C@H](NC(=O)/C(C#N)=C/c1cccc(Br)n1)c1ccccc1`, the “thermal shift delta Tm” value is -0.81 °C in the test with LOC_OS02G45750-cb003; -0.57 °C in the test on LOC_OS02G54510-cb004; 0.05 °C with LOC_OS03G04050-cb001; -2.64 °C in the test on LOC_OS03G12390-cb001; -2.84 °C with LOC_OS03G27990-cb004; 0.09 °C in the test with LOC_OS03G50450-cb001. Moreover, the “thermal shift delta Tm” value is -1.35 °C in the test with LOC_OS03G50810-cb003; -1.1 °C in the test with LOC_OS04G35114-cb001; 0.59 °C in the test on LOC_OS04G38480-cb003; -0.11 °C in the test with LOC_OS04G41100-cb001; -1.13 °C with LOC_OS04G57630-cb004; -0.94 °C in the test with LOC_OS05G07850-cb002. Further, the “thermal shift delta Tm” value is -17.3 °C in the test on LOC_OS05G16824-cb004; -0.45 °C in the test with LOC_OS05G28520-cb001; 0.31 °C in the test on LOC_OS05G30820-cb001; -0.67 °C in the test with LOC_OS05G43570-cb004; -1.56 °C with LOC_OS06G16330-cb003; 0.13 °C with LOC_OS06G22820-cb001. The “thermal shift delta Tm” value in the test on LOC_OS07G06570-cb004 was 0.17 °C; with LOC_OS07G07230-cb001 it was -0.47 °C.
